Assay results published in PubChem BioAssay (NCATS).
Records with an inconclusive call do not appear. The source made the active and inactive calls. Unless noted, calls follow the shape of the dose curve; as a rule, active = well fitted curve in the direction sought with a large enough effect; inconclusive = small, poorly fitted or top-dose-only effect, or another doubt; inactive = no such curve, though single readings can be large; an effect the other way counts as inactive or inconclusive.

Assays:
[1] = molecular target: Lysosomal acid glucosylceramidase (Homo sapiens) (UniProt P04062); test: Glucocerebrosidase-p2 (AID 348; in the data active = potency below about 10 µM; also: potency is read from the fitted curve at half-maximal effect); conditions: purified GBA, blue fluorogenic substrate, 40 min
Chain of Lysosomal acid glucosylceramidase (Homo sapiens) (P04062 whole entry, looked up): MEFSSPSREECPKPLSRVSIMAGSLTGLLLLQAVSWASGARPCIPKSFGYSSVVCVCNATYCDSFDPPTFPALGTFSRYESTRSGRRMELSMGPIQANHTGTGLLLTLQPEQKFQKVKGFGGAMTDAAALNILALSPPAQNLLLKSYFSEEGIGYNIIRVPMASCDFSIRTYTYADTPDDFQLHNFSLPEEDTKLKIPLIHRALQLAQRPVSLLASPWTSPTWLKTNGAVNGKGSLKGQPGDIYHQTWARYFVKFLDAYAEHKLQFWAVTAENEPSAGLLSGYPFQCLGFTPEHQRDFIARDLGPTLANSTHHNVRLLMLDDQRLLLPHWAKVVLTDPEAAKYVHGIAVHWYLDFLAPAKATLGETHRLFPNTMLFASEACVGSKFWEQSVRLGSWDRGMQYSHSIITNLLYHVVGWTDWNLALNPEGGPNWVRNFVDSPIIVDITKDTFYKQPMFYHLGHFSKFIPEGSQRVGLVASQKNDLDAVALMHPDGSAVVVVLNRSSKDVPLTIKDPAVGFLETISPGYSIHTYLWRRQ
Outline: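 Normal human glucocerebrosidase (0.2 nM) with blue fluorogenic substrate (80 uM final) in citrate/phosphate pH 5.9 with 10mM sodium taurocholate, 0.01% tween-20; 40 min RT, NaOH/glycine stop; fluorescence Ex 365/Em 440; AC50 from a titration from 0.6 nM upwards.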

[2] = AP1 Signaling Pathway (AID 357; active = well fitted curve in either direction with a large enough effect, not every such curve was filed as active;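 also: ME-180 reporter cells stimulated with EGF at its EC50 level; % is scaled to controls: 0 for no effect and ±100 for the full control effect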); conditions: ME-180 AP-1-bla reporter, EGF-induced, beta-lactamase ratio, 5 h; at 7.69 µM (top of the series) unless noted
Outline: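 In this screen, ME-180 cells in Opti-MEM with 0.5% dialyzed FBS received EC50 EGF and compound titrations for 5 h. AP-1 reporter beta-lactamase was detected via CCF4 ratio, giving AC50 for positive and negative modulators.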

[3] = molecular target: Cytochrome P450 1A2 (Homo sapiens) (UniProt P05177); test: p450-cyp1a2 (AID 410; calls by dose curve; also: potency is read from the fitted curve at half-maximal effect;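 as to activity change, negative = inhibition: -100% = full effect of reference inhibitor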); conditions: recombinant CYP1A2, luciferin-ME demethylation, luminescence; series mostly up to 57 µM
Chain of Cytochrome P450 1A2 (Homo sapiens) (P05177 whole entry, looked up): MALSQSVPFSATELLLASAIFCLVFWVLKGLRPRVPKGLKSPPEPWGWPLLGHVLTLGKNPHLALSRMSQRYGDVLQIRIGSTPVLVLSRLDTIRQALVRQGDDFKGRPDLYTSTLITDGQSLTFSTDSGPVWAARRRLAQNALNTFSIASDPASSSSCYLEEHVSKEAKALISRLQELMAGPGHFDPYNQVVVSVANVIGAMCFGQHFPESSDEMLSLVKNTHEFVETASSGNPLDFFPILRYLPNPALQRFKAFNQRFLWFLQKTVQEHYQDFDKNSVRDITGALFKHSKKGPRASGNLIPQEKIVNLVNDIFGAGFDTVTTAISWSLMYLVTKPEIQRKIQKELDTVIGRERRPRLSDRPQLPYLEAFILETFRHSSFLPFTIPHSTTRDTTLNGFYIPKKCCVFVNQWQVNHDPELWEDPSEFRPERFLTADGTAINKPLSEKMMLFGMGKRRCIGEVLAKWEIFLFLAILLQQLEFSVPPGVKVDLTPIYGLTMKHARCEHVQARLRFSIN
Outline: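 Read-out is luminescence from luciferin produced by CYP1A2 demethylation of Luciferin-ME (100uM, at Km). Detection reagent stopped the 60 min NADPH-dependent reaction; signals were normalized to 57 uM furafylline.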

[4] = NFAT Signaling Pathway (AID 444; active = well fitted curve in either direction with a large enough effect, not every such curve was filed as active;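 also: carbachol stimulus at about its EC50 of 1 µM final; % is scaled to controls: 0 for no effect and ±100 for the full control effect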); conditions: Jurkat NFAT-bla M1, carbachol, beta-lactamase ratio, 5 h; at 7.69 µM (top of the series) unless noted
Outline: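 Read-out: CCF4 FRET ratio (460 nm/530 nm) after 1 h RT dye loading, used for %activity and AC50 from titration series. Cells: Jurkat NFAT-β-lactamase/M1 line, treated with compound plus 1 uM carbachol for 5 h, 37 °C.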

[5] = Stat Signaling Pathway (AID 446; active = well fitted curve in either direction with a large enough effect, not every such curve was filed as active;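 also: ME-180 cervical cancer cells given 40 pM IL-6 alongside compound; SIE-controlled beta-lactamase reporter measured as 460/530 nm FRET emission ratio; % is scaled to controls: 0 for no effect and ±100 for the full control effect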); conditions: ME-180 (cervical carcinoma) SIE beta-lactamase reporter, IL-6 stimulated, 5 h; at 7.69 µM (top of the series) unless noted
Outline: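 Emission at 460 and 530 nm (excitation 405 nm) reports SIE-controlled beta-lactamase in ME-180 cells. Cells received compound with 40 pM IL-6 for 5 hrs at 37 C; data scaled between 300 pM IL-6 and 125 nM JAK-inhibitor controls.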

[6] = molecular target: Glucocorticoid receptor (Homo sapiens) (UniProt P04150); test: GR-GFP Redistribution (AID 450;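 active = compounds whose dose series gives a full or clear partial fitted curve of increased nuclear translocation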; also: potency is read from the fitted curve at half-maximal effect); conditions: U2OS GR-GFP nuclear translocation, laser cytometry, 2 h
Chain of Glucocorticoid receptor (Homo sapiens) (P04150 whole entry, looked up, the tested form may be a part): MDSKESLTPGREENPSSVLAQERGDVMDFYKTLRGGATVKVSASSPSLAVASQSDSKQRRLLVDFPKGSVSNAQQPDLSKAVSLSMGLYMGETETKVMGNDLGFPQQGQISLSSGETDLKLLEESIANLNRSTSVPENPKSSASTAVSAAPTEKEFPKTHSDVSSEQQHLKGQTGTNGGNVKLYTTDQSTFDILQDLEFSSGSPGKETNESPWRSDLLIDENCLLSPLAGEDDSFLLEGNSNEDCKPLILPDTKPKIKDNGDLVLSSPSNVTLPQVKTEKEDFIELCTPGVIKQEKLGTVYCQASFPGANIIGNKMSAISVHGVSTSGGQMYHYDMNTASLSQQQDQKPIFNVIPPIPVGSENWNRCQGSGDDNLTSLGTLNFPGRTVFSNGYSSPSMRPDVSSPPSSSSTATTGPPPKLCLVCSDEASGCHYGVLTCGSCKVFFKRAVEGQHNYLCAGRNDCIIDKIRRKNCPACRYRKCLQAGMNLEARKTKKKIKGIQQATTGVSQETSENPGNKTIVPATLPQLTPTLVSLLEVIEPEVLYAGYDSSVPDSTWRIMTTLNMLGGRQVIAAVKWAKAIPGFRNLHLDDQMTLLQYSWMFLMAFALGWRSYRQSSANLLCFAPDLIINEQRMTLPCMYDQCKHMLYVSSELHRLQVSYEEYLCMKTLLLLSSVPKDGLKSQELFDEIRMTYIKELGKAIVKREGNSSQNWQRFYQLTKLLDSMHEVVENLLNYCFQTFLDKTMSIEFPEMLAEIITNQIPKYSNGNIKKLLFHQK

[7] = molecular target: Glucocorticoid receptor (Homo sapiens) (UniProt P04150); test: GR-EFC Redistribution (AID 451; calls by dose curve; also: potency is read from the fitted curve at half-maximal effect); conditions: CHO-K1 GR-EFC translocation, beta-gal luminescence, 2 h
Outline: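 Translocation of GR-ED fusion to nuclear EA restores b-gal, read by luminescence after 1 h room-temperature detection. Engineered CHO-K1 biosensor cells, 1,000/well, exposed 2 h at 37 C to titrations up to 46 uM final.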

[8] = molecular target: Mitogen-activated protein kinase 10 (Mus musculus) (UniProt Q61831); test: JNK3 AlphaScreen Assay (AID 530; active = well fitted curve in either direction with a large enough effect, not every such curve was filed as active;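 also: kinase came from lysate of stimulated human HepG2 cells; signal reports phosphorylation of biotinylated GST-cJun 1-79 at Ser73 with 10 µM ATP; % is scaled to controls: 0 for no effect and ±100 for the full control effect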); conditions: JNK3 lysate, c-Jun phosphorylation; series mostly up to 57.1 µM
Outline: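 Kinase buffer: 20 mM Tris-HCl pH 7.6, 10 mM MgCl2, 1 mM DTT, 0.1 mM Na3VO4, 0.01% Tween-20; ATP 10 uM. Substrate biotin-GST-cJun(1-79), enzyme from activated HepG2 lysates. Detection by Ser73 phospho-antibody AlphaScreen.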

[9] = molecular target: 3',5'-cyclic-AMP phosphodiesterase 4B (Homo sapiens) (UniProt Q07343); test: qHTS Assay for Inhibitors of PDE-IV (AID 607; active = well fitted activation curve with a large enough effect in the main read-out, with a control signal flat, not every such curve was filed as active; also: % of control where 0% means no effect); conditions: HEK293 ACTOne CNG channel cells, membrane potential fluorescence; series mostly up to 22.9 µM
Chain of 3',5'-cyclic-AMP phosphodiesterase 4B (Homo sapiens) (Q07343 whole entry, looked up): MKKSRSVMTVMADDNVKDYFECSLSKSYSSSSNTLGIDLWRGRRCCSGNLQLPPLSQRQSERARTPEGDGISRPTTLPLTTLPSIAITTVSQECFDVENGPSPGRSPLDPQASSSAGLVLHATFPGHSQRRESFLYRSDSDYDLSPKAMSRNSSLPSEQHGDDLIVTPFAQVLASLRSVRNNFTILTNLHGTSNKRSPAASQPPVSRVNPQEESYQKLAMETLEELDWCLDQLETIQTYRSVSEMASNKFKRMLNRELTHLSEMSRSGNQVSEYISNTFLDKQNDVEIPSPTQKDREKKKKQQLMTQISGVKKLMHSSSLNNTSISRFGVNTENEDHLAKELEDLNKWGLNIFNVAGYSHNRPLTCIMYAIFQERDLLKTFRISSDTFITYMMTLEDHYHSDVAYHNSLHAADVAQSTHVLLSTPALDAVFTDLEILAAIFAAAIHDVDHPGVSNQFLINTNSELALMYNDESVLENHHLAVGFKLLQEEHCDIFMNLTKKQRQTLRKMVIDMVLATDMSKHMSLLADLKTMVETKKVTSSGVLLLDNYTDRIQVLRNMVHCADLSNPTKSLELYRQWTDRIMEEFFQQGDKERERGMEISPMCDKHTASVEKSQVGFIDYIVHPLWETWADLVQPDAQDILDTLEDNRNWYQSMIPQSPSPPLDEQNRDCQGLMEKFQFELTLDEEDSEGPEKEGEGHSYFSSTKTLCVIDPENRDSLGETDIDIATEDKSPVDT
Outline: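 The readout is membrane depolarisation from a cAMP-sensing CNG channel, detected with a potential dye at ex 535/em 590. Cells were HEK293-derived (endogenous PDE-IV) at 1000 cells/well, titrated up to 22.9 uM final.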

[10] = molecular target: Cytochrome P450 3A4 (Homo sapiens) (UniProt P08684); test: qHTS Assay for Inhibitors and Substrates of Cytochrome P450 3A4 (AID 884); conditions: recombinant CYP3A4, Luciferin-PPXE luminescence; series mostly up to 57.1 µM; also: potency is read from the fitted curve at half-maximal effect; nearly all actives have a fitted effect of over 50% in size
Chain of Cytochrome P450 3A4 (Homo sapiens) (P08684 whole entry, looked up): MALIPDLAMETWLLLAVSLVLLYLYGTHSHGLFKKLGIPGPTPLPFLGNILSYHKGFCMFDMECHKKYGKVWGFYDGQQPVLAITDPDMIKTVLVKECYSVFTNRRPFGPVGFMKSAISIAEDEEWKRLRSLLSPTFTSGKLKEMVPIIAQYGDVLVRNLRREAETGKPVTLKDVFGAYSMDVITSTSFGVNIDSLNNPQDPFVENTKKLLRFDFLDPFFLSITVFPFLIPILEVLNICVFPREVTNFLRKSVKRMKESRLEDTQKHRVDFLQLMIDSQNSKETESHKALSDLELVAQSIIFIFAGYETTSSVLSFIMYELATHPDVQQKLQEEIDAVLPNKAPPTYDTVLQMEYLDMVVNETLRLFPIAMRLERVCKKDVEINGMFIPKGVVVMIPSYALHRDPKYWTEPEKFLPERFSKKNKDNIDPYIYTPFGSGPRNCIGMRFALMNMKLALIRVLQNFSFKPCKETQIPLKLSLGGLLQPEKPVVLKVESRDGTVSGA
Outline: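 Luminescent readout of luciferin produced by CYP3A4 (20 nM) dealkylation of Luciferin-PPXE, 25 uM (its KM). NADPH-driven reaction ran 60 min at RT after 10 min compound preincubation; data scaled to 57 uM ketoconazole as 100% inhibition.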

[11] = molecular target: Cytochrome P450 3A4 (Homo sapiens) (UniProt P08684); test: qHTS Assay for Activators of Cytochrome P450 3A4 (AID 885); conditions: recombinant CYP3A4, Luciferin-PPXE luminescence, 60 min; series mostly up to 57.1 µM; also: nearly all actives have a fitted effect of over 65% in size
Outline: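 Activators are scored by enhanced luminescence from CYP3A4 conversion of luciferin-PPXE (25uM, equal to KM) to luciferin, after 60 min at RT with an NADPH-regenerating system.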

[12] = Confirmation and Secondary Assay for Modulators of Hemoglobin Beta Chain Splicing at IVS2 654 locus (AID 910); conditions: HeLa EGFP-654 splicing reporter, GFP fluorescence, 48 h; series mostly up to 38.3 µM;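 also: HeLa cells stably carrying EGFP split by mutant beta-globin IVS2-654 intron; per-well total GFP intensity by laser scanning cytometry after 2-day treatment; % of control where 0% means no effect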
Outline: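 Readout: per-well total peak green fluorescence (488 nm ex, 500–520 nm em) from objects 5–250 µm, reflecting correct splicing of an EGFP-654 reporter. Compounds were applied for 2 days at 37 °C to overnight-plated HeLa EGFP-654 cells; controls were DMSO and 500 nM IVS2-654 PNA.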

[13] = Counterscreen qHTS for small molecule stabilizers of the endoplasmic reticulum resident proteome: GLuc-NoTag assay (AID 1508627); conditions: Gaussia luciferase NoTag secretion counterscreen, luminescence, thapsigargin 100 nM for final 4 h; series mostly up to 76.4 µM; also: potency is read from the fitted curve at half-maximal effect;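 as to activity change, negative = inhibition: SH-SY5Y cells given compound then 100 nM thapsigargin to empty ER calcium; 0% = thapsigargin alone and -100% = DMSO vehicle control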
Outline: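 Counterscreen line: SH-SY5Y-GLuc-NoTag cells, treated with compound 19 hr before a 4 hr, 100 nM thapsigargin calcium depletion. Secreted Gaussia luciferase in the medium was measured by luminescence after coelenterazine was added (0.07x final), with cells unlysed.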

[14] = Confirmatory qHTS for small molecule stabilizers of the endoplasmic reticulum resident proteome: Secreted ER Calcium Modulated Protein (SERCaMP) assay (AID 1508628); conditions: SERCaMP secreted luciferase ER calcium/proteostasis reporter; series mostly up to 76.3 µM; also: nearly all actives have a fitted effect of over 40% in size; also: potency is read from the fitted curve at half-maximal effect
Outline: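 GLuc-SERCaMP-expressing SH-SY5Y cells, pretreated 16 h with compound, are challenged with thapsigargin to empty ER calcium stores; after 4 h, coelenterazine is added directly to the medium and luminescence is imaged.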

[15] = Cell Viability qHTS for small molecule stabilizers of the endoplasmic reticulum resident proteome (AID 1508629); conditions: cell viability counter-screen, 100 nM thapsigargin for final 4 h;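 also: compound exposure about 46 h in total before the viability read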; also: potency is read from the fitted curve at half-maximal effect
[16] = qHTS Assay for Lipid Storage Modulators (AID 1519; calls by dose curve); conditions: Drosophila S3 cells, BODIPY lipid droplet/cell ratio, laser cytometry, cells loaded with oleic acid; for activity change, negative = inhibition: at 57.5 µM (top of the series)
Outline: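 Cells seeded at 5,000 per well were treated with compounds over a concentration series and loaded with oleic acid (400 uM, as added). Lipid droplet fluorescence (488 nm excitation, 500-530 nm channel) was read by laser-scanning cytometry and normalized to 20 uM Triacsin C.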

[17] = molecular target: Dual specificity protein kinase CLK4 (Homo sapiens) (UniProt Q9HAZ1); test: qHTS Assay for Inhibitors of CDC-like Kinase 4 (Kinase-Glo Assay) (AID 1770); conditions: recombinant Clk4, Kinase-Glo ATP depletion luminescence; series mostly up to 66.7 µM; also: % is scaled to controls: 0 for no effect and ±100 for the full control effect; nearly all actives have a fitted effect of over 65% in size
Chain of Dual specificity protein kinase CLK4 (Homo sapiens) (Q9HAZ1 whole entry, looked up): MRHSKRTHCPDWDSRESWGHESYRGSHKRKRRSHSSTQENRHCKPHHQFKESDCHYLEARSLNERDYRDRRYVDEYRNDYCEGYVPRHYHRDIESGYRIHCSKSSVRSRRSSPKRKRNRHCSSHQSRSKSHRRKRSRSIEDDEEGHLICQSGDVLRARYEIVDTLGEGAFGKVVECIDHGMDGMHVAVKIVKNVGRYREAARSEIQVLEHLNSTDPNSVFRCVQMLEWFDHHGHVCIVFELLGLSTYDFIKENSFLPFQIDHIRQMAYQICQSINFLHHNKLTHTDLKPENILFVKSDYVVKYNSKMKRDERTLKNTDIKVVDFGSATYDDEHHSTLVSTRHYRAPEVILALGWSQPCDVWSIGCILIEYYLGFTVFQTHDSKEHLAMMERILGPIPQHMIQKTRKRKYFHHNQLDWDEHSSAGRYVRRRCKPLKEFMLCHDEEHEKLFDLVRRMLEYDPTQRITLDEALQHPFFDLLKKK
Outline: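 Inhibition was judged from remaining ATP, measured by Ultra-Glo luciferase bioluminescence after Clk4 (25 nM) had acted on RS peptide at 1 uM ATP for 4.5 hours, room temperature.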

[18] = molecular target: Dual specificity protein kinase CLK4 (Homo sapiens) (UniProt Q9HAZ1); test: qHTS Assay for Inhibitors of CDC-like Kinase 4 (ADP-FP Assay) (AID 1795); conditions: Transcreener ADP fluorescence polarization; series mostly up to 50 µM;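 also: recombinant human CLK4 phosphorylating RS repeat peptide at 1 µM ATP; % is scaled to controls: 0 for no effect and ±100 for the full control effect; nearly all actives have a fitted effect of over 60% in size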
Outline: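 Inhibition of ADP formation by 6.25 nM Clk4 is measured using 1 uM ATP and 100 uM RS repeat peptide over one hour. Produced ADP displaces a fluorescent tracer from antibody, lowering polarization.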

[19] = molecular target: Ubiquitin carboxyl-terminal hydrolase 1 (Homo sapiens) (UniProt O94782); test: Inhibitors of USP1/UAF1: Pilot qHTS (AID 504865); conditions: purified USP1/UAF1, Ub-rhodamine cleavage fluorescence; series mostly up to 54.9 µM;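 also: rhodamine fluorescence freed from ubiquitin-rhodamine substrate followed over time; top concentration of the series differs between compounds; % is scaled to controls: 0 for no effect and ±100 for the full control effect; nearly all actives have a fitted effect of over 35% in size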
Chain of Ubiquitin carboxyl-terminal hydrolase 1 (Homo sapiens) (O94782 whole entry, looked up): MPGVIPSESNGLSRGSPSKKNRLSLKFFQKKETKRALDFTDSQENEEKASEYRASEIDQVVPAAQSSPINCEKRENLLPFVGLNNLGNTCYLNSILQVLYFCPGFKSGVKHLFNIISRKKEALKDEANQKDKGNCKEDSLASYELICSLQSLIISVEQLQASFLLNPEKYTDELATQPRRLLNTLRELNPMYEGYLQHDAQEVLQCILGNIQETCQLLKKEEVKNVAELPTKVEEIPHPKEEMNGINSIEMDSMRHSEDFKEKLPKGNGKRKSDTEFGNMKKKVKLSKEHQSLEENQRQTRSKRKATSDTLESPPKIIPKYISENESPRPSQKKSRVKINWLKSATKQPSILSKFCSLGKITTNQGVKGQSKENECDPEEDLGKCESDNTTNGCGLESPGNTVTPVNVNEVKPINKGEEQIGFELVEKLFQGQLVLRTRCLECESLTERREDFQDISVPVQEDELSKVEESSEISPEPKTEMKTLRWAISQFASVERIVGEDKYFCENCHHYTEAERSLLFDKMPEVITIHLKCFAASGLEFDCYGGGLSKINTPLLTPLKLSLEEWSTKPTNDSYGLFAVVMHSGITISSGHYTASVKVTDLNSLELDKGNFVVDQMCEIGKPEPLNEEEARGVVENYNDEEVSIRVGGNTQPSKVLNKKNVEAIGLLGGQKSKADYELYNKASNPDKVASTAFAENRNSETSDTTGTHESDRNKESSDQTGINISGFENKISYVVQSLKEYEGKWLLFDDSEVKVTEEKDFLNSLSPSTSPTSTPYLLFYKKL
Outline: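 Kinetic fluorescence assay: 1nM USP1/UAF1, 15 min compound preincubation, then 150nM Ub-Rho; 480/540 nm.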

[20] = molecular target: Dual specificity protein kinase CLK4 (Homo sapiens) (UniProt Q9HAZ1); test: qHTS Assay for Inhibitors of CDC-like Kinase 4 (ADP-Glo Assay) (AID 1771); conditions: recombinant CLK4, ADP-Glo luminescence; series mostly up to 80 µM; also: % is scaled to controls: 0 for no effect and ±100 for the full control effect; nearly all actives have a fitted effect of over 70% in size
Outline: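 In this ADP-Glo format, 1 uM ATP and 100 uM RS peptide served as substrates for 25 nM Clk4 in Mg2+/EGTA/DTT/Triton buffer; reactions ran 1 hr at room temperature before luminescent ADP quantification.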

[21] = measured here: cell count channel max response
[22] = measured here: lipid channel max response

CN1CCN(c2nc(-c3ccc(N(C)C)cc3)nc3ccccc23)CC1
inactive: Potency [1] > 11.4 µM | activity change, negative = inhibition [2] 5.88% | activity change, negative = inhibition [4] -2.47% | activity, negative = inhibition [5] 3.05% | Potency [6] > 46 µM | Potency [7] > 46 µM | outcome [8] | Potency [9] | Potency [11] | outcome [12] | Potency [13] | Potency [14] | max response [15] 17.5%
active: Potency [3] 12.6 µM | Potency [10] 15.8 µM

CC(=O)N[C@H]1C(O[C@@H]2O[C@H](C[C@@H](O)[C@H]3O[C@@H](N4CCC(=O)NC4=O)[C@H](O)[C@@H]3O)[C@H](O)[C@H](O)[C@H]2NC(=O)/C=C/CCCCCCCCCCC(C)C)OC(CO)[C@@H](O)[C@@H]1O (stereo not given in full)
active: Potency [13] 35.5 µM | Potency [14] 0.562 µM | Potency [15] 0.398 µM

O=C(c1cc(C(F)(F)F)cc(C(F)(F)F)c1)N1CCC2(CC1)CCN(c1ccccn1)CC2
inactive: Potency [1] 10.2 µM | activity change, negative = inhibition [2] -6.99% | Potency [3] | activity, negative = inhibition [5] -1.33% | Potency [7] > 46 µM | outcome [8] | Potency [9] | activity change, negative = inhibition [16] -8.11% | Potency [13] | max response [15] 25.1%
1.85%: max response [16, 22]
10.4%: max response [16, 21]

CN1CCN(c2nc(-c3ccccc3C(F)(F)F)nc3ccccc23)CC1
inactive: Potency [1] > 11.4 µM | activity change, negative = inhibition [2] -3.47% | activity change, negative = inhibition [4] -6.69% | activity, negative = inhibition [5] -4.43% | Potency [6] > 46 µM | Potency [7] > 46 µM | outcome [8] | Potency [9] | Potency [11] | Potency [17] | Potency [18] | Potency [19] | Potency [13] | max response [15] 16.6%
active: Potency [3] 10 µM | Potency [14] 14.1 µM

COCCn1c(=O)c(-c2ccc(Cl)cc2)nc2cnc(OC)nc21
active: Potency [3] 0.398 µM | Potency [10] 7.94 µM
inactive: Potency [1] > 11.4 µM | activity change, negative = inhibition [2] 5.96% | activity, negative = inhibition [5] -10.9% | Potency [6] > 9.22 µM | Potency [7] > 46 µM | outcome [8] | Potency [9] | Potency [11] | Potency [13] | Potency [14]

CN1CCN(c2ncc3nc(-c4cc(F)cc(F)c4)c(=O)n(-c4ccccc4)c3n2)CC1
inactive: Potency [1] > 11.4 µM | Potency [6] > 9.22 µM | Potency [7] > 46 µM | outcome [8] | activity change, negative = inhibition [16] 2.22% | Potency [13] | Potency [14]
14.9%: max response [16, 22]
13.7%: max response [16, 21]

CN1CCN(c2ncc3nc(-c4ccccc4)c(=O)n(CCc4ccccc4)c3n2)CC1
active: Potency [14] 39.8 µM
inactive: Potency [1] > 11.4 µM | Potency [6] > 9.22 µM | Potency [7] > 46 µM | outcome [8] | activity change, negative = inhibition [16] -1.95% | Potency [17] | Potency [20] | Potency [18] | Potency [19] | Potency [13]
-5.21%: max response [16, 22]
-2.1%: max response [16, 21]
